Data published in PubChem BioAssay.
Calls of active or inactive are those of the source.

Legend:
[1] = binders of probe aFSTL3 on microarray, primary screen, stem cell growth factor project, biochemical, small-molecule microarray, fluorescence 635/667 (AID 1064); details: higher = more signal;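 also: measures binding of the biotinylated anti-FSTL3 antibody to printed compounds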
[2] = binders from COS7 lysate, DM2A8 probe, primary screen, torsin A project, cell lysate, small-molecule microarray, fluorescence 635/667 (AID 1065); details: higher = more signal, COS7 lysate expressing mutant human TOR1A
[3] = binders of probe aFGF2 on microarray, primary screen, stem cell growth factor project, biochemical, small-molecule microarray, fluorescence 635/667 (AID 1067); details: higher = more signal;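 also: measures binding of biotinylated aFGF2 protein to printed compounds on slides; z-score merges feature fluorescence and signal-to-noise across triplicate slides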
[4] = binders of probe aFGF10 on microarray, primary screen, stem cell growth factor project, biochemical, small-molecule microarray, fluorescence 635/667 (AID 1071); details: higher = more signal;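 also: score merges 667 nm spot intensity and signal to noise from triplicate slides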
[5] = molecular target: Neurogenic locus notch homolog protein 2 (Homo sapiens) (UniProt Q04721); assay: Notch2 binders on small-molecule microarrays, primary screen, biochemical, small-molecule microarray, 635 nm fluorescence, stem cell growth factors (AID 1073); details: Notch2 binding, higher = more signal
Neurogenic locus notch homolog protein 2 (Homo sapiens), sequence (Q04721 whole entry, looked up, canonical isoform): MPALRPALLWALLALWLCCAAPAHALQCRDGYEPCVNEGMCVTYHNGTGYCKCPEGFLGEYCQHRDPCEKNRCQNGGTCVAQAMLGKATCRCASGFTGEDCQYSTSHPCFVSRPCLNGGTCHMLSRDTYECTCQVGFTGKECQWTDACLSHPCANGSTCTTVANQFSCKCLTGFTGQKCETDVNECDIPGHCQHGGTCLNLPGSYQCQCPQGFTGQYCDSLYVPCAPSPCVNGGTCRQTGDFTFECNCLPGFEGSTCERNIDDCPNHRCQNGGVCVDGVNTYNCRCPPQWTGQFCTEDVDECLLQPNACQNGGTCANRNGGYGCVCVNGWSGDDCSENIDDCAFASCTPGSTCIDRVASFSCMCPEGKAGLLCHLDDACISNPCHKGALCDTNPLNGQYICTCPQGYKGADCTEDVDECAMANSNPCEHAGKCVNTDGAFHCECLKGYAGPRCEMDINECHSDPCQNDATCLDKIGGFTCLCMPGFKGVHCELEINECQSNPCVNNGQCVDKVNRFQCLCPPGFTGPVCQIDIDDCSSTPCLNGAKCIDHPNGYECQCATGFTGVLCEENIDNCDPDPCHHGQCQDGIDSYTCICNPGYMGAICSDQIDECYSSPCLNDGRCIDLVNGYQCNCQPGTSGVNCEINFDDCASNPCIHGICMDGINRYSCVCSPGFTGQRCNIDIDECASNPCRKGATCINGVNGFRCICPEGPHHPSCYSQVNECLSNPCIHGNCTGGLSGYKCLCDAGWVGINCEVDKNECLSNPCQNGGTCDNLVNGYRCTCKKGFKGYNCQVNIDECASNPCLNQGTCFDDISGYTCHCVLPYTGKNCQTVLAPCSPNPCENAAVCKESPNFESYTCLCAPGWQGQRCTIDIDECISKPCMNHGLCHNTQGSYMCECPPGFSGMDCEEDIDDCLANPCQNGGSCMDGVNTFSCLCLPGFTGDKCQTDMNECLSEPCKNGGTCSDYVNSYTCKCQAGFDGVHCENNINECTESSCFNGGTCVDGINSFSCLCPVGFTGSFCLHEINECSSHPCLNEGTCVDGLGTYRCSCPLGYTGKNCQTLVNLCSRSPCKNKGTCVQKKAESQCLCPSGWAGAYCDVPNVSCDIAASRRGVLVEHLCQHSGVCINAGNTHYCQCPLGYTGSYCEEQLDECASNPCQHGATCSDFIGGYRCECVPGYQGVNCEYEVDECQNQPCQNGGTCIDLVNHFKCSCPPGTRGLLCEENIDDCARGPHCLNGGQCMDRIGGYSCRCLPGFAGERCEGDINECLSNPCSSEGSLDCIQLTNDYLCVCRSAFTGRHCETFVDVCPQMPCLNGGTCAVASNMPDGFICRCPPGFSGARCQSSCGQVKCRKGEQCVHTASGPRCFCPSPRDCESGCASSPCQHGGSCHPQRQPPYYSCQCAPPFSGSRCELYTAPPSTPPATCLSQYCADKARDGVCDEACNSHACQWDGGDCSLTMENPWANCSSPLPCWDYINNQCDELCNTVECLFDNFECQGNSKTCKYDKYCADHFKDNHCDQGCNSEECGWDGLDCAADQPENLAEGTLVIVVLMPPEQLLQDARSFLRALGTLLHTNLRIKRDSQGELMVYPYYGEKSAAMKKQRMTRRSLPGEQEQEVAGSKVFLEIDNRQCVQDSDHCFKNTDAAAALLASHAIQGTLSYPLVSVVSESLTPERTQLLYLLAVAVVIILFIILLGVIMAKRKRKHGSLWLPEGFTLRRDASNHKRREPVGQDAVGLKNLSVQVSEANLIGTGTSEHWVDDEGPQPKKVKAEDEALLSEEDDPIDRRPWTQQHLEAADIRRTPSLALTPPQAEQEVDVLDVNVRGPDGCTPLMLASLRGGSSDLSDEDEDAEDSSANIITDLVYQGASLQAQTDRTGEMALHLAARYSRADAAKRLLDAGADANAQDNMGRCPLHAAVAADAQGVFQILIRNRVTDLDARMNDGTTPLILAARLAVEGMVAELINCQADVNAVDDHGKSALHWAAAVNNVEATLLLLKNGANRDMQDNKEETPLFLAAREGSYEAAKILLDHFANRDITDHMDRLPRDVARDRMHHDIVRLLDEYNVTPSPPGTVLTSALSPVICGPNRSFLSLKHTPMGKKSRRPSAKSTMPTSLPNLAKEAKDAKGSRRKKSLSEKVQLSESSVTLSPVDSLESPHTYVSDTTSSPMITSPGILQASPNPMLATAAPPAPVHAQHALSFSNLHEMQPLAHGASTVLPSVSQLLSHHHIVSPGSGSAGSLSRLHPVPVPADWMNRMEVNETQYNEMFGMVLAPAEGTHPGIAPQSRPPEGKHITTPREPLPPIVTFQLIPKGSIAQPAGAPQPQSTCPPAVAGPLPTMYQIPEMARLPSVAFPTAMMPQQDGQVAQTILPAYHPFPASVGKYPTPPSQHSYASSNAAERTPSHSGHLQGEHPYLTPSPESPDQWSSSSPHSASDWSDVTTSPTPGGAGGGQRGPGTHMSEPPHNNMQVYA

[6] = molecular target: Pro-neuregulin-1, membrane-bound isoform (Homo sapiens) (UniProt Q02297); assay: NRG1 binders on small-molecule microarrays, primary screen, psychiatric disease protein project, biochemical, small-molecule microarray, fluorescence 635/667 (AID 1075); details: NRG1 binding, 635 nm fluorescence, higher = more signal;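 also: score combines 667 nm spot fluorescence with signal to noise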
Pro-neuregulin-1, membrane-bound isoform (Homo sapiens), sequence (Q02297 whole entry, looked up, the tested form may be a part, canonical isoform): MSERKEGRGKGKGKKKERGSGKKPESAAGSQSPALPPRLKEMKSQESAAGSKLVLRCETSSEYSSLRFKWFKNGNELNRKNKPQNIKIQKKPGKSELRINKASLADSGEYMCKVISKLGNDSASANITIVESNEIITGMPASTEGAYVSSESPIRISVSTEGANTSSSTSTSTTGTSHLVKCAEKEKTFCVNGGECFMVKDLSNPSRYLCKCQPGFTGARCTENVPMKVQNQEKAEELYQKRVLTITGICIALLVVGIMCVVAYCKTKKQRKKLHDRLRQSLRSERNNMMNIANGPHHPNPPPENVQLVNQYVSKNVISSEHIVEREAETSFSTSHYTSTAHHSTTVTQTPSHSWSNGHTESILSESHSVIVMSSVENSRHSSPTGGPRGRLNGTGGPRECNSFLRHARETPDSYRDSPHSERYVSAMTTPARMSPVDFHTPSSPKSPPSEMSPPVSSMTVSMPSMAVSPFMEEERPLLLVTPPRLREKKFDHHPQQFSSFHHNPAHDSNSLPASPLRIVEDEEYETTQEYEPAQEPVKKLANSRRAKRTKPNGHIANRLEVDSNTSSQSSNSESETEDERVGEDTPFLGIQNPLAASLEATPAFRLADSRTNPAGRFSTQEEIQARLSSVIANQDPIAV

[7] = tested on: Neuregulin-1 EGF-like domain; assay: binders of neuregulin-1 EGF-like domain, primary screen, biochemical, small-molecule microarray, 635 nm fluorescence (AID 1081); details: small-molecule microarray binding, higher = more signal;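 also: binding of the protein to compounds printed on small-molecule microarray slides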
[8] = FRG1 promoter luciferase signal modulators, primary screen, FRG1 inhibition for FSHD, cell-based, C2C12 myotubes, firefly/Renilla luciferase, luminescence (AID 1084); details: higher = more signal, called active from +8 up or from −8 down
[9] = binders of probe aFST on microarray, primary screen, stem cell growth factor project, biochemical, small-molecule microarray, fluorescence 635/667 (AID 1086); details: higher = more signal;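 also: score merges 667 nm fluorescence with signal-to-noise of each printed compound spot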
[10] = binders of probe aHhip on microarray, primary screen, stem cell growth factor project, biochemical, small-molecule microarray, fluorescence 635/667 (AID 1087); details: higher = more signal;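 also: score merges spot fluorescence at 667nm with spot signal to noise ratio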
[11] = tested on: PRMT1 (protein arginine N-methyltransferase 1); assay: PRMT1 binders on small-molecule microarrays, primary screen, biochemical, small-molecule microarray, 635 nm fluorescence (AID 1088); details: small-molecule microarray binding, higher = more signal;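 also: binding of Prmt1 protein to compounds spotted on small-molecule microarray slides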
[12] = yeast growth modulation, basal conditions, primary screen, YJM789 clinical isolate, OD600, 24 h (AID 1089);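 also: growth of clinical yeast isolate S. cerevisiae YJM 789 seeded 1000 cells per well; test concentration not given here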; details: S. cerevisiae YJM789 growth, higher = more signal, called active from +8 up or from −8 down
[13] = fission yeast growth modulation, primary screen, strain 972, OD600, 24 h, no modulator (AID 1090);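 also: basal condition with compound alone and no growth modifier present; test concentration not given here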; details: S. pombe 972 growth, higher = more signal, called active from +8 up or from −8 down
[14] = S. cerevisiae growth modulation with rapamycin, primary screen, strain BY4716, OD600, 96 h (AID 1091); details: higher = more signal, called active from +8 up or from −8 down; also: test concentration not given here
[15] = molecular target: Torsin-1A-interacting protein 2 (Homo sapiens) (UniProt Q8NFQ8); assay: LULL1 binders on small-molecule microarray, primary screen, cell lysate, human LULL1 lysate, 635/667 nm fluorescence (AID 1092); details: hLULL1 lysate binding, 635 nm fluorescence, higher = more signal;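 also: probe is lysate of COS7 cells overexpressing human LULL1; score merges per-feature 667 nm fluorescence with signal-to-noise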
Torsin-1A-interacting protein 2 (Homo sapiens), sequence (Q8NFQ8 whole entry, looked up): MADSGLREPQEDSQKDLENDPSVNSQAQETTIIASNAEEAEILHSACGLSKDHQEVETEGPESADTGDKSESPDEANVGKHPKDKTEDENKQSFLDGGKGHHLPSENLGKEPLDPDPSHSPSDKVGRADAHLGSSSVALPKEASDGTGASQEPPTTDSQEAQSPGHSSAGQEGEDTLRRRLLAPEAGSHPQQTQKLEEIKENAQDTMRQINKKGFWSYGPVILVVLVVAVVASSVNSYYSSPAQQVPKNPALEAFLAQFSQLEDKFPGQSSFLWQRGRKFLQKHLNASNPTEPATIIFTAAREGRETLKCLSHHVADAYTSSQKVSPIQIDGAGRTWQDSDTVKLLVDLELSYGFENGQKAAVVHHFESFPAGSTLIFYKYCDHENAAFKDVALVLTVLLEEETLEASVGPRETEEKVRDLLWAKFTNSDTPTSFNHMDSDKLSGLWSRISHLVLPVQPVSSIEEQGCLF

[16] = E. coli growth modulation, two-sided OD650, primary screen, E. coli filamentation project, strain DRC41, 24 h (AID 1093); details: OD650, 24 h, higher = more signal, called active from +8 up or from −8 down;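 also: MC1000 strain lacking acrAB efflux and sulA so SOS filamentation is blocked; test concentration not given here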
[17] = small-molecule microarray binders of probe aLefty2, primary screen, biochemical, biotinylated probe, 635/667 nm fluorescence (AID 1094); details: higher = more signal;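 also: score merges spot fluorescence near 667 nm with spot signal-to-noise ratio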
[18] = tested on: Noggin (protein binding on small-molecule microarray); assay: Noggin binders on small-molecule microarray, primary screen, biochemical, 635/667 nm fluorescence (AID 1095); details: 635 nm fluorescence, higher = more signal;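 also: score merges 667 nm feature fluorescence with signal to noise over triplicate slides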
[19] = molecular target: Neurogenic locus notch homolog protein 3 (Homo sapiens) (UniProt Q9UM47); assay: NOTCH3 binders on small-molecule microarray, primary screen, biochemical, 635/667 nm fluorescence (AID 1096); details: NOTCH3 binding, 635 nm fluorescence, higher = more signal
[20] = small-molecule microarray binders of probe aEGFR, primary screen, biochemical, biotinylated probe, 635/667 nm fluorescence (AID 1097); details: higher = more signal;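 also: probe is a biotinylated anti-EGFR antibody binding compounds printed on slides; score combines fluorescence near 667 nm and signal to noise of each spot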

SMILES | composite z-score [1] | composite z-score [2] | composite z-score [3] | composite z-score [4] | composite z-score [5] | composite z-score [6] | composite z-score [7] | z-score [8] | composite z-score [9] | composite z-score [10] | composite z-score [11] | z-score [12] | z-score [13] | z-score [14] | composite z-score [15] | z-score [16] | composite z-score [17] | composite z-score [18] | composite z-score [19] | composite z-score [20]
CC[C@@H](c1ccccc1)n1c(=O)n2n(c1=O)[C@H]1[C@H](O)[C@@H]3O[C@@H]3C(=NOCC(C)C)[C@H]1CC2 | -0.427 | 0.428 | -0.119 | 0.0304 | 0.409 | -0.0258 | 0.493 | 0.0491 (inactive) | 0.0308 | -0.0994 | -0.179 | 1.3 (inactive) | -0.0534 (inactive) | 1.37 (inactive) | 0.543 | 0.409 (inactive) | -0.213 | 0.288 | 0.586 | -0.0967
O=C1O[C@@H](c2ccccc2)[C@@H](c2ccccc2)N2[C@@H](c3ccc(OCCO)cc3)[C@]3(C(=O)Nc4ccccc43)[C@@H](C(=O)N3CCN(c4ncccn4)CC3)[C@H]12 | 0.0612 | 0.574 | -0.0493 | 0.267 | 1.25 | 1.27 | 1.34 | -0.968 (inactive) | 0.847 | 0.106 | 1.53 | 1.94 (inactive) | 1.4 (inactive) | 4.77 (inactive) | 2.97 | 0.856 (inactive) | 1.04 | 0.952 | 1.1 | 0.0679
CCCC[C@@H]1C[C@H]1[C@@H](NS(=O)(=O)c1cccc2cccnc12)c1ccc(-c2ccccc2)cc1 | 0.682 | -0.165 | 0.0011 | 0.0132 | 0.523 | 0.071 | 0.918 | 0.448 (inactive) | 0.436 | -0.0123 | -1.42 | 0.0994 (inactive) | 1.16 (inactive) | 0.676 (inactive) | 1.26 | -0.781 (inactive) | 0.0141 | -0.696 | 0.32 | -0.0728
O[C@@H](Cc1ccccc1)[C@H]1C2C=CCCC(c3ccccc3)=C2CN1Cc1cccc(Cl)c1 (stereo not given in full) | -0.39 | 0.507 | -0.015 | 0.271 | 0.799 | 1.08 | 1.07 | -2.31 (inactive) | 0.26 | -0.0047 | 1.44 | -0.122 (inactive) | -3.65 (inactive) | -1.09 (inactive) | 1.73 | 2.78 (inactive) | -0.106 | 0.96 | 1.12 | -0.0549
CCN(CC)c1ccc(N2CC=CC34O[C@@H]5/C=C\CCC(C)OC(=O)C5[C@H]3C(=O)N(CCCO)[C@@H]4C2=O)cc1 (stereo not given in full) | 0.678 | 0.215 | -0.0766 | 0.408 | -0.659 | 0.63 | 1.58 | 0.957 (inactive) | -0.444 | -0.0237 | -1 | 0.664 (inactive) | -0.0895 (inactive) | 0.928 (inactive) | 0.964 | 0.0591 (inactive) | -0.143 | -0.686 | -0.397 | -0.27
CCOC(=O)C1=CC[C@H]2C(=O)N(CC)C(=O)[C@@H]12 | -0.537 | 0.448 | -0.0715 | 0.772 | 0.937 | 0.98 | 1.11 | 0.937 (inactive) | 0.406 | 0.176 | 0.863 | -0.348 (inactive) | 1.77 (inactive) | 0.816 (inactive) | 1.08 | -0.233 (inactive) | -0.181 | 0.344 | 1 | 0.125
CC(=O)OC[C@H]1O[C@H](CCON=C(C)CCN2CCc3nc(-c4ccccc4)c(-c4ccccc4)cc3C2)C=C[C@@H]1OC(C)=O | -0.195 | 0.472 | -0.119 | 0.173 | 0.0174 | 0.266 | 0.454 | 1.23 (inactive) | -0.105 | 0.0749 | 1.25 | -1.92 (inactive) | -0.757 (inactive) | -4.46 (inactive) | 1.26 | 0.901 (inactive) | -0.0258 | 0.169 | 0.0346 | -0.0549
CCN1C(=O)[C@H]2[C@H]3[C@H](O)[C@H](O)CC(=NO[C@@H]4O[C@H](CO)[C@@H](O)[C@H](O)[C@H]4O)[C@@H]3CC[C@H]2C1=O | -0.0837 | 0.0566 | -0.211 | -0.078 | -1.21 | 0.485 | -1.11 | 0.183 (inactive) | -0.402 | 0.354 | -0.685 | -0.58 (inactive) | -0.599 (inactive) | -0.849 (inactive) | -1.12 | 0.103 (inactive) | -0.132 | -0.103 | -0.389 | -0.19
O=C1O[C@@H](c2ccccc2)[C@@H](c2ccccc2)N2[C@@H](c3ccccc3OCCO)[C@]3(C(=O)Nc4ccc(C#CCCO)cc43)[C@@H](C(=O)O)[C@H]12 | -1.32 | 0.638 | -0.189 | 0.798 | 0.438 | 1.84 | 1.36 | -1.28 (inactive) | -0.423 | -0.945 | 1.54 | 1.14 (inactive) | -0.82 (inactive) | -0.103 (inactive) | 2.47 | 0.481 (inactive) | -0.3 | 0.573 | 1.12 | -0.352
